Compounds without any hit were thinned out: in the full panel of roughly 83,000, 20% have a hit.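 For each line, cells grew in 96-well plates with the test compound present at a single concentration for 48 hours.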 Calls of active or inactive are those of the source. The calls were made as follows: active = growth percent below 10; inactive = the rest.
Experiments:
Experiment in all cases: NCI-60 one-dose screen, 48 h (100 = growth as untreated, 0 = no growth, -100 = all killed)
Conditions in all cases: 10 µM unless noted
[1] = test system: NCI-H23 lung
[2] = test system: NCI-H226 lung
[3] = test system: NCI-H322M lung
[4] = test system: HOP-62 NSCLC
[5] = test system: NCI-H460 lung
[6] = test system: HOP-92 NSCLC
[7] = test system: NCI-H522 lung
[8] = test system: A549/ATCC NSCLC
[9] = test system: 786-0 renal
[10] = test system: COLO 205 colon

Measured: growth

CC(=O)Nc1ccc([I+]c2ccc([N+](=O)[O-])cc2)cc1
inactive: [1] 84.6% | [2] 79.9% | [3] 94.8% | [4] 96.4% | [5] 104% | [6] 90.5% | [7] 46.5% | [8] 98.9% | [9] 98.3% | [10] 63.4%

COc1ccc(-c2nn(-c3ccc(NC(=O)c4ccc(Cl)c(C(F)(F)F)c4)cc3)cc2-c2ccncc2)cc1Cl
inactive: [1] 30.2% | [2] 70.5% | [3] 51.5% | [5] 11.3% | [7] 30.6% | [8] 31%
active: [4] -24.9% | [6] -0.441% | [9] -55.7% | [10] -19%

O=C(c1ccccc1)[C@H]1[C@@H]2CCCN2[C@]2(C(=O)Nc3ccc(F)cc32)[C@]12C(=O)Nc1ccccc12
inactive: [1] 93.3% | [2] 79.3% | [3] 97% | [4] 86.8% | [5] 93.6% | [6] 54.9% | [7] 73.5% | [8] 75.2% | [9] 87.7% | [10] 93.8%

CC(/C=C/C=C(\C)[C@H](O)[C@H](C)C(=O)O[C@H]1C[C@H](C)C=C2C=C[C@@]3(C)O[C@@H](O)CC(=O)[C@]3(C)[C@H]21)=C\C=C\C(=O)O
active: [1] -6.25% | [2] -3.28% | [3] 4.63% | [4] -3.68% | [5] 2.9% | [6] -14.2% | [7] -11.8% | [8] 3.63% | [9] 1.96% | [10] -55.9%

Cc1ccc(Cn2cc(COc3ccc4c5ccnc(C)c5n(CCCc5ccccc5)c4c3)nn2)cc1
inactive: [1] 84.3% | [2] 98.9% | [3] 90.6% | [4] 87.1% | [5] 103% | [6] 68.6% | [7] 66.4% | [8] 94.2% | [9] 85.9% | [10] 92.2%

C=C1C(=O)O[C@H]2[C@H]1CC/C(COC(=O)c1ccccc1)=C\CC[C@@]1(C)O[C@@H]21
active: [2] -37.2% | [6] -41.9% | [7] -77.7% | [9] -59.2% | [10] -64.7%
inactive: [1] 45% | [3] 59.3% | [4] 36.6% | [5] 38% | [8] 23.3%

Cc1nssc1=S
inactive: [1] 91.5% | [2] 99.6% | [3] 85.2% | [4] 107% | [5] 109% | [6] 59.9% | [7] 82.6% | [8] 111% | [9] 95.3% | [10] 91.2%

COc1ccccc1N1CCN(CCCOc2ccc(OCCCN3CCN(c4ccccc4OC)CC3)c(C(=O)c3cc(OC)c(OC)c(OC)c3)c2)CC1
inactive: [1] 95.4% | [2] 111% | [3] 96.5% | [4] 113% | [5] 115% | [6] 94.2% | [7] 106% | [8] 109% | [9] 105% | [10] 99.5%

COc1cc2ncnc(Oc3ccc(NC(=O)Nc4ccc(C5(C#N)CCCC5)cc4)c4ccccc34)c2cc1OC
active: [6] -39.8% | [9] -40.7%
inactive: [1] 47.6% | [2] 80.3% | [3] 66.7% | [4] 41.5% | [5] 19.3% | [7] 37.8% | [8] 25.6% | [10] 82.5%

O=C(O)c1ccc(-n2cc(/C=N/Nc3ccc(F)cc3)c(-c3cccc(C(F)(F)F)c3)n2)cc1
inactive: [1] 81% | [2] 92.5% | [3] 76.5% | [4] 96.1% | [5] 81.6% | [6] 95.9% | [7] 36.3% | [8] 65.7% | [9] 79.9% | [10] 105%

OC(COc1ccccc1Cl)CN1CCN(c2ccc(Cl)cc2)CC1 (stereo not given)
inactive: [1] 107% | [2] 94.5% | [3] 101% | [4] 108% | [5] 104% | [6] 85.8% | [7] 92.6% | [8] 112% | [9] 106% | [10] 116%

O=C(O)c1ccc(-n2cc(/C=N/Nc3ccccc3F)c(-c3ccc(O)cc3)n2)cc1
inactive: [1] 92.3% | [2] 95.3% | [3] 79.1% | [4] 91.7% | [5] 101% | [6] 95.6% | [7] 48.3% | [8] 86.8% | [9] 84% | [10] 95.9%

CCCCCCCCCCCCCCCCNc1ccccc1
inactive: [1] 102% | [2] 99.8% | [3] 83.8% | [4] 105% | [5] 105% | [6] 97.7% | [7] 64.6% | [8] 59.7% | [9] 81.4% | [10] 113%

O=C1OC(c2ccc(-c3ccccc3)cc2)=C/C1=C/C=C/c1ccccc1
active: [8] 9.59%
inactive: [1] 100% | [2] 82.3% | [3] 92.5% | [4] 97.1% | [5] 103% | [6] 68.7% | [7] 95.1% | [10] 120%

COc1cccc(C2CC(c3cc(OC)c(OC)c(OC)c3)=NN2)c1 (stereo not given)
inactive: [1] 89.6% | [2] 91.7% | [3] 99.6% | [4] 83% | [5] 93.7% | [6] 80% | [7] 80.3% | [8] 84.4% | [9] 86.9% | [10] 106%

CCn1c(SCC(=O)c2ccc(Br)cc2)nnc1-c1cc2c([nH]c3ccccc32)c(-c2cccc(O)c2)n1
inactive: [1] 85.2% | [2] 94.4% | [3] 79.2% | [4] 67.6% | [5] 68.1% | [6] 95.2% | [7] 49.2% | [8] 41% | [9] 32.9% | [10] 108%

CNC(=O)NN
inactive: [1] 98.2% | [2] 103% | [3] 103% | [4] 94.7% | [5] 105% | [6] 82.5% | [7] 104% | [8] 98.9% | [9] 107% | [10] 94.5%

COc1ccc(-n2c(-c3ccc(NC(=O)CCCl)cc3)nnc2-c2cc(OC)c(OC)c(OC)c2)cc1
active: [5] 7.54% | [10] 8.54%
inactive: [1] 54.8% | [2] 68.8% | [3] 59.4% | [4] 54.8% | [6] 46.1% | [7] 43.8% | [8] 30.2% | [9] 75.4%

COc1cc(-c2nc(SCC(=O)Nc3ccc(C(C)=O)cc3)[nH]c(=O)c2C#N)cc(OC)c1OC
active: [5] 5.79% | [7] -14.5% | [10] -16.2%
inactive: [1] 38.4% | [2] 58.5% | [3] 45.3% | [4] 20.7% | [6] 10.3% | [8] 19.8% | [9] 35.5%

CCC(C)Nc1ccc(N)cc1 (stereo not given)
inactive: [2] 42.5% | [3] 53.3% | [4] 11.6% | [8] 11.8%
active: [1] 5.04% | [5] 9.41% | [6] -24.5% | [7] -25.2% | [9] -35.8% | [10] -57.2%

COc1cccc(-c2nc3sccn3c2-c2ccnc(NCCNC(=O)Nc3cccc(C(F)(F)F)c3)n2)c1
inactive: [1] 83.8% | [2] 94.9% | [3] 81.3% | [4] 98.9% | [5] 45.1% | [6] 92.4% | [7] 47.7% | [8] 44.4% | [9] 65.6% | [10] 57.6%

Cc1c(Cl)ccc2c(C(=O)Cl)cc(-c3ccccc3)nc12
inactive: [1] 98.8% | [2] 90.8% | [3] 103% | [4] 85.4% | [5] 98.2% | [6] 93.5% | [7] 95.1% | [8] 92.9% | [9] 97.1% | [10] 111%

CC(C)NCC(O)COc1ccc(CC(N)=O)cc1 (stereo not given)
inactive: [1] 105% | [2] 102% | [3] 100% | [4] 102% | [5] 109% | [6] 85.6% | [7] 94.9% | [8] 106% | [9] 97.2% | [10] 114%

O=C(Nc1cccc(-n2ccc3c(NC(=O)c4ccccc4)nccc32)c1)c1cc(N2CCOCC2)cc(C(F)(F)F)c1
active: [5] -11% | [8] -8.84% | [9] -31.6% | [10] -51.4%
inactive: [1] 19.8% | [2] 28.7% | [3] 30.8% | [4] 36.6% | [6] 29.3%

c1ccc([Se]CCCN2CCN(CCC[Se]c3ccccc3)CC2)cc1
inactive: [1] 106% | [2] 116% | [3] 121% | [4] 94.5% | [5] 103% | [6] 87.3% | [8] 108% | [9] 96.4% | [10] 135%

CCCCNc1cc(C(=O)O)cc(S(N)(=O)=O)c1Oc1ccccc1
inactive: [1] 102% | [2] 91% | [3] 101% | [4] 101% | [5] 104% | [6] 81% | [8] 105% | [9] 103% | [10] 98.6%

CCCCn1c(-c2cccc(OC)c2)nc2cc(OC)c(OC)cc2c1=O
inactive: [1] 87.3% | [2] 92.8% | [3] 197% | [4] 45.7% | [5] 115% | [6] 83.1% | [7] 92.4% | [8] 11.3% | [10] 117%

Source: PubChem BioAssay (NCI)
